Read-out in experiment [1]: TIMP metallopeptidase inhibitor 1 (TIMP1), TIMP1 (gene 7076)
The experiment in a line: BSK_hDFCGF_TIMP1: BioMAP Diversity Plus: hDFCGF Assay for TIMP metallopeptidase inhibitor 1 (TIMP1) Biomarker Activity (AID 2283062). The note with it: primary human foreskin fibroblasts; actives raise or lower the signal. The method in brief:
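Human foreskin fibroblast primary cultures dosed for 24 h; secreted/surface TIMP-1 quantified by ELISA. Bidirectional curve fitting against DMSO baseline; cytotoxicity tracked in parallel cultures by SRB total-protein staining.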

Read-out in experiment [2]: Monokine induced gamma interferon (MIG), CXCL9 (gene 4283)
Kind of experiment: BSK_hDFCGF_MIG: BioMAP Diversity Plus: hDFCGF Assay for Monokine induced gamma interferon (MIG) Biomarker Activity (AID 2283063). The note with it: primary human foreskin fibroblasts; actives raise or lower the signal. Summed up: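 MIG/CXCL9 measured by ELISA 24 h after dosing primary human skin fibroblasts. Activity fitted in both directions against DMSO controls. Cytotoxicity was checked in parallel cultures by SRB staining read at 560 nm.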

Read-out in experiment [3]: Matrix Metallopeptidase 1 (MMP1), MMP1 (gene 4312)
Kind of experiment: BSK_hDFCGF_MMP1: BioMAP Diversity Plus: hDFCGF Assay for Matrix Metallopeptidase 1 (MMP1) Biomarker Activity (AID 2283064). The note with it: primary human foreskin fibroblasts; actives raise or lower the signal. The method in brief:
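hDFCGF primary fibroblasts (human foreskin); chemical added; 24 h; MMP1 by ELISA; bidirectional fit vs DMSO.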

Read-out in experiment [4]: Vascular cell adhesion molecule 1 (VCAM1), VCAM1 (gene 7412)
The experiment in a line: BSK_hDFCGF_VCAM1: BioMAP Diversity Plus: hDFCGF Assay for Vascular cell adhesion molecule 1 (VCAM1) Biomarker Activity (AID 2283065).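 On AC50: VCAM-1 protein level quantified by ELISA after 24 h chemical exposure.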 The conditions noted are these: primary human foreskin fibroblasts; actives raise or lower the signal. The method in brief: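 Human foreskin fibroblast primary cells dosed with chemical, VCAM-1 measured by ELISA at 24 h. Bidirectional curve fitting relative to DMSO as negative control/baseline.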

Read-out in experiment [5]: Intercellular Adhesion Molecule 1 (ICAM1), ICAM1 (gene 3383)
The experiment in a line: BSK_KF3CT_ICAM1: BioMAP Diversity Plus: KF3CT Assay for Intercellular Adhesion Molecule 1 (ICAM1) Biomarker Activity (AID 2283067). The conditions noted are these: primary human keratinocytes with fibroblasts; actives raise or lower the signal. The method in brief:
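Human keratinocyte–foreskin fibroblast co-culture was treated for 24 h. Cell-surface ICAM-1 was quantified by ELISA, fitted bidirectionally relative to DMSO. Cytotoxicity was checked in parallel cultures by SRB total-protein staining.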

Read-out in experiment [6]: Interferon-gamma inducible Protein 10 (IP10), CXCL10 (gene 3627)
The experiment in a line: BSK_KF3CT_IP10: BioMAP Diversity Plus: KF3CT Assay for Interferon-gamma inducible Protein 10 (IP10) Biomarker Activity (AID 2283068). The conditions noted are these: primary human keratinocytes with fibroblasts; actives raise or lower the signal. The method in brief: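 Human keratinocyte plus foreskin fibroblast primary co-culture exposed to test chemical for 24 h; IP-10 measured by ELISA. Concentration-response fitted bidirectionally against DMSO control as baseline.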

A short description of experiment [7]: BSK_KF3CT_SRB: Viability Assessment in the BioMAP Diversity Plus: KF3CT Assay (AID 2283069).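 Further: total protein by sulforhodamine B staining as a cytotoxicity measure; fitted for both signal gain and loss against DMSO baseline.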 The note with it: primary human keratinocytes with fibroblasts. The method in brief:
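Keratinocytes co-cultured with foreskin fibroblasts (human primary); chemical added, 24 h; fix 10% TCA, stain 0.1% SRB, A560. Bidirectional fit vs DMSO.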

Read-out in experiment [8]: Interleukin-1 alpha (IL1a), IL1A (gene 3552)
Kind of experiment: BSK_KF3CT_IL1a: BioMAP Diversity Plus: KF3CT Assay for Interleukin-1 alpha (IL1a) Biomarker Activity (AID 2283070). The note with it: primary human keratinocytes with fibroblasts; actives raise or lower the signal. The method in brief:
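Chemicals were dosed onto co-cultured human keratinocytes and foreskin fibroblasts, IL-1a was quantified by ELISA at 24 h, and activity was fitted in both directions relative to DMSO controls.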

Read-out in experiment [9]: TIMP metallopeptidase inhibitor 2 (TIMP2), TIMP2 (gene 7077)
Kind of experiment: BSK_KF3CT_TIMP2: BioMAP Diversity Plus: KF3CT Assay for TIMP metallopeptidase inhibitor 2 (TIMP2) Biomarker Activity (AID 2283071). The conditions noted are these: primary human keratinocytes with fibroblasts; actives raise or lower the signal. The method in brief: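 Co-culture of human primary keratinocytes and foreskin fibroblasts, measured 24 h after chemical dosing. TIMP-2 quantified by ELISA and fitted in both directions relative to DMSO. Cytotoxicity checked in parallel cultures by SRB total-protein staining.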

Read-out in experiment [10]: Transforming growth factor beta 1 (TGFb1), TGFB1 (gene 7040)
The experiment in a line: BSK_KF3CT_TGFb1: BioMAP Diversity Plus: KF3CT Assay for Transforming growth factor beta 1 (TGFb1) Biomarker Activity (AID 2283072). The note with it: primary human keratinocytes with fibroblasts; actives raise or lower the signal. The method in brief: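 Human keratinocyte/foreskin fibroblast co-culture; TGF-b1 measured by ELISA 24 h after dosing, fitted bidirectionally versus DMSO. Cytotoxicity checked in parallel cultures by total protein (SRB staining, 560 nm).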

Read-out in experiment [11]: C-C motif chemokine 2 (Homo sapiens) (UniProt P13500)
Kind of experiment: BSK_KF3CT_MCP1: BioMAP Diversity Plus: KF3CT Assay for Monocyte Chemoattractant Protein 1 (MCP1/CCL2) Biomarker Activity (AID 2283073). The conditions noted are these: primary human keratinocytes with fibroblasts; actives raise or lower the signal. The method in brief: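 Human keratinocyte–foreskin fibroblast co-culture; MCP-1 measured by ELISA 24 h after dosing. Bidirectional fit vs DMSO; cytotoxicity tracked by SRB total protein in parallel cultures.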

Read-out in experiment [12]: Matrix Metallopeptidase 9 (MMP9), MMP9 (gene 4318)
The experiment in a line: BSK_KF3CT_MMP9: BioMAP Diversity Plus: KF3CT Assay for Matrix Metallopeptidase 9 (MMP9) Biomarker Activity (AID 2283074).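 On AC50: MMP9 protein level quantified by ELISA in the co-culture.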 The note with it: primary human keratinocytes with fibroblasts; actives raise or lower the signal. Summed up: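 Human keratinocyte/foreskin fibroblast co-culture; compound added; 24 h; MMP-9 by ELISA; bidirectional fit vs DMSO baseline.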

Read-out in experiment [13]: urokinase plasminogen activator (uPA), PLAU (gene 5328)
Kind of experiment: BSK_KF3CT_uPA: BioMAP Diversity Plus: KF3CT Assay for urokinase plasminogen activator (uPA) Biomarker Activity (AID 2283075). The note with it: primary human keratinocytes with fibroblasts; actives raise or lower the signal. Summed up:
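ELISA readout of uPA, analyzed for signal gain or loss relative to DMSO, from a human primary keratinocyte–foreskin fibroblast co-culture measured 24 h after chemical treatment.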

Read-out in experiment [14]: CD40, CD40 (gene 958)
Kind of experiment: BSK_LPS_CD40: BioMAP Diversity Plus: LPS Assay for CD40 Biomarker Activity (AID 2283076). The note with it: primary human HUVEC with PBMC; actives raise or lower the signal. Summed up: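 HUVEC plus PBMC co-culture stimulated with LPS; CD40 quantified by ELISA 24 h after compound dosing. Fitting was bidirectional relative to DMSO. SRB staining of parallel cultures flagged overt cytotoxicity.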

Read-out in experiment [15]: E-selectin (Homo sapiens) (UniProt P16581)
The experiment in a line: BSK_LPS_Eselectin: BioMAP Diversity Plus: LPS Assay for Eselectin Biomarker Activity (AID 2283077). The conditions noted are these: primary human HUVEC with PBMC; actives raise or lower the signal. Summed up:
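Human umbilical vein endothelial cells co-cultured with PBMC under LPS stimulation; cell-surface E-selectin measured by ELISA 24 h after dosing. Change in either direction versus DMSO, with SRB total-protein staining in parallel cultures for cytotoxicity.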

Read-out in experiment [16]: Interleukin-8 (IL8), CXCL8 (gene 3576)
The experiment in a line: BSK_LPS_IL8: BioMAP Diversity Plus: LPS Assay for Interleukin-8 (IL8) Biomarker Activity (AID 2283078). The conditions noted are these: primary human HUVEC with PBMC; actives raise or lower the signal. Summed up: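 Human umbilical vein endothelial cells co-cultured with PBMC, LPS-stimulated, exposed to compound for 24 h. IL-8 quantified by ELISA; fitted in both directions against DMSO, with SRB total-protein staining of parallel cultures for cytotoxicity.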

Experiment [17] is described as follows: BSK_LPS_SRB: Viability Assessment in the BioMAP Diversity Plus: LPS Assay (AID 2283079).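 Further: total protein by sulforhodamine B absorbance as a cytotoxicity measure; measured one day after compound addition; fitted in both directions against DMSO so loss or gain of signal counts.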 The conditions noted are these: primary human HUVEC with PBMC. Summed up: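 Co-culture of human umbilical vein endothelial cells and PBMC, read 24 h after dosing. Total protein by 0.1% SRB staining after 10% TCA fixation, absorbance at 560 nm; bidirectional fit against DMSO.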

Read-out in experiment [18]: Interleukin-1 alpha (IL1a), IL1A (gene 3552)
Kind of experiment: BSK_LPS_IL1a: BioMAP Diversity Plus: LPS Assay for Interleukin-1 alpha (IL1a) Biomarker Activity (AID 2283080). The conditions noted are these: primary human HUVEC with PBMC; actives raise or lower the signal. The method in brief:
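Human umbilical vein endothelial cells co-cultured with PBMC and stimulated with LPS; IL-1a measured by ELISA 24 h after dosing. Bidirectional fitting against DMSO; cytotoxicity checked by SRB staining in parallel cultures.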

Read-out in experiment [19]: Monocyte Chemoattractant Protein-1 (MCP1), CCL2 (gene 6347)
Kind of experiment: BSK_LPS_MCP1: BioMAP Diversity Plus: LPS Assay for Monocyte Chemoattractant Protein-1 (MCP1) Biomarker Activity (AID 2283081).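 On AC50: secreted MCP-1 protein quantified by ELISA in culture supernatant.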 The note with it: primary human HUVEC with PBMC; actives raise or lower the signal. Summed up: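 Human umbilical vein endothelial cells co-cultured with PBMC, LPS-stimulated; secreted MCP-1 measured by ELISA 24 h after compound addition. Bidirectional curve fitting against DMSO baseline; SRB total-protein staining in parallel cultures for cytotoxicity.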

Read-out in experiment [20]: Plasminogen activator inhibitor-1 (PAI1), SERPINE1 (gene 5054)
The experiment in a line: BSK_hDFCGF_PAI1: BioMAP Diversity Plus: hDFCGF Assay for Plasminogen activator inhibitor-1 (PAI1) Biomarker Activity (AID 2283066). The conditions noted are these: primary human foreskin fibroblasts; actives raise or lower the signal. The method in brief:
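Human foreskin fibroblast primary cells, 24 h chemical exposure; PAI-1 measured by ELISA. Bidirectional fitting relative to DMSO; parallel cultures stained with SRB for total protein to flag overt cytotoxicity.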

Activity calls are given as the source filed them. How the source made its calls: active means hit-call score of the fitted dose curve at least 0.9, where 1 is the maximum; inactive means score below 0.9.

Chain of E-selectin (Homo sapiens) (P16581 whole entry, looked up): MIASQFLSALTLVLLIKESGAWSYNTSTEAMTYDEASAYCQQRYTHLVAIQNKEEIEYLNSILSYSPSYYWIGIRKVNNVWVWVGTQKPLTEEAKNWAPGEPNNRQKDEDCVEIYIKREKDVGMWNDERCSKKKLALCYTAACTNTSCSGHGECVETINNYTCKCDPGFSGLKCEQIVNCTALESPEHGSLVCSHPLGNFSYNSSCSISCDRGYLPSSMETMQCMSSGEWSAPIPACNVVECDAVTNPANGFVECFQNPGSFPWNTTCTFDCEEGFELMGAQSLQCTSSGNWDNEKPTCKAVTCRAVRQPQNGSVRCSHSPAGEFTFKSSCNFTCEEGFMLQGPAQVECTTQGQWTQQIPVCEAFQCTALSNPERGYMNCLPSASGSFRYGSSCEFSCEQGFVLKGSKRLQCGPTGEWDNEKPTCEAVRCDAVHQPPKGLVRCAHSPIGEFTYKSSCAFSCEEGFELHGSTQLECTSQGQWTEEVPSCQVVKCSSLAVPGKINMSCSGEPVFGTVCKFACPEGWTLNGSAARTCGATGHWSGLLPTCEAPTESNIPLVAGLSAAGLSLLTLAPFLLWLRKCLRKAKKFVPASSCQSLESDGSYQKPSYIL

On to `[As]#[In]`, for which the outcome in [1], in experiment [2], in experiment [3], in [4], in experiment [5] and in experiment [6] was inactive. The outcome in [7], in experiment [8], in [9], in [10], in experiment [11] and in experiment [12] was inactive. Further, the result in [13], in [14], in experiment [15], in [16], in experiment [17] and in experiment [18] was inactive. Further, the result in [19] was inactive.
For `Nc1ccc(Cc2ccc(N)cc2)cc1`, the outcome in experiment [1], in experiment [2], in [3], in experiment [4], in experiment [20] and in [5] was inactive. In addition, the result in [6], in experiment [7], in experiment [8], in [9], in [10] and in experiment [11] was inactive. Moreover, the result in experiment [12], in [13], in experiment [14], in experiment [15], in [16] and in experiment [17] was inactive. Besides, the result in experiment [18] and in [19] was inactive.
The AC50 is the midpoint of the concentration-response curve, whichever way the signal moves. Regarding `ClC1=C(Cl)C2(Cl)C3C(Cl)C=CC3C1(Cl)C2(Cl)Cl` (stereo not drawn), the AC50 in experiment [1] was 9.82 µM (active); in experiment [2], 10.6 µM (active); in experiment [3] it was 13.4 µM (active); in experiment [4], 8.26 µM (active); in experiment [5], 30.2 µM (active); in experiment [6], 15.3 µM (active). Further, the AC50 in [7] is 28.6 µM (active); in experiment [8] it was 27.3 µM (active); in experiment [9], 24.6 µM (active); in [10] it was 14 µM (active); in experiment [11] it was 14.6 µM (active); in experiment [12], 13.8 µM (active). Besides, the AC50 in experiment [13] was 31 µM (active); in [14], 30.9 µM (active); in experiment [15], 30.6 µM (active); in [16], 31.6 µM (active); in experiment [17], 29.5 µM (active); in experiment [18], 30 µM (active). Besides, the AC50 in experiment [19] was 31.4 µM (active).

Source of the values: PubChem BioAssay (EPA / NIEHS).
